# The entries come from a sample that favours hits as a whole.
# MITF inhib: MITF inhibition; 37,000 tested, 0.28% active; TRPM1 promoter luciferase, luminescence, 24 h; inhibition, % (no concentration beside the values); in the data active means inhibition above about 85%;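 further: human melanocyte line stably carrying TRPM1 promoter luciferase reporter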
# Shh pathway inh: blocks Sonic Hedgehog signaling | Shh-LIGHT2 Gli-luciferase reporter, 30 h | inhibition, % (test concentration not listed) | 22,000 tested, 2.1% active | AID 2313;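 active means mean inhibition across valid replicates above about 65%, limit read from the data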;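 further: pathway switched on by Shh-conditioned medium diluted 1 in 25 in low serum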
# The depositor's hits bear a star; nt = not tested or not shown; ! = repeats disagree.
SMILES,MITF inhib,Shh pathway inh
Cc1noc(COc2ccccc2)c1C(=O)Sc1ccc(F)cc1F,-2,nt
CC(C)(C)c1ccc(-c2cc3ccccn3c2)cc1,-5,-3
CCOC(=O)c1cccc(NC(=O)CSc2nc3ccccc3[nH]2)c1,31,nt
O[C@@H]1[C@@H](O)C=C2CCN3Cc4cc5c(cc4[C@H]1C23)OCO5 (stereo partly drawn),63,96*
O=c1cc(CSc2n[nH]c(=O)n2-c2ccccc2)c2ccc(O)cc2o1,0,-11
CC(C)NC(=O)Nc1cccc2c1O[C@H](CN(C)S(=O)(=O)c1ccc(F)cc1)[C@H](C)CN([C@H](C)CO)C2=O,0,-3
C[C@@H]1CN([C@H](C)CO)C(=O)c2cccc(NC(=O)NC3CCCCC3)c2O[C@H]1CN(C)S(=O)(=O)c1ccc(F)cc1,14,4
COc1cc(/C=C\C(=O)O)cc(OC)c1OC,nt,21
COc1ccc(S(=O)(=O)N(C)C[C@@H]2Oc3c(NC(=O)Nc4ccc(F)cc4)cccc3C(=O)N([C@H](C)CO)C[C@@H]2C)cc1,2,68*
COc1ccc(/C=N/n2cnnc2)cc1,2,nt
C[C@@H]1O[C@@H](O[C@H]2[C@@H]3C=CO[C@@H](O[C@@H]4O[C@H](CO)[C@@H](O)[C@H](O)[C@H]4O)[C@@H]3[C@@]3(CO)O[C@@H]23)[C@H](O)[C@H](O)[C@H]1OC(=O)/C=C/c1ccccc1,nt,-3
CN(C)/C=N/c1c(C#N)cnn1-c1ncnc2sc3c(c12)CCC3,2,nt
C=C(C)C(=O)Nc1ccc2c(c1)C(=O)NC2=O,-11,nt
O=C1C2=C(NC(=S)NC2c2ccccc2)c2ccccc21 (stereo not drawn),60,16
C[C@@H]1CN([C@H](C)CO)C(=O)c2cccc(NC(=O)Nc3ccc(C(F)(F)F)cc3)c2O[C@@H]1CN(C)S(=O)(=O)c1ccc(F)cc1,18,-13
Nc1ncnc2c1c(I)cn2C1OC(CO)C(O)C1O (stereo not drawn),88*,44
N#C/C(=C\c1ccncc1)c1ccc(NC(N)=O)cc1,-66,-12
CC1(C)C(=O)C=C[C@@]2(C)C1C=C[C@]1(C)C2CC[C@@]2(C)[C@H](c3ccoc3)OC(=O)C3OC321 (stereo partly drawn),101*,-331
COC(=O)c1cc(Br)ccc1NC(=O)COc1ccc(C(C)(C)C)cc1,-18,nt
COc1cccc2c1C(c1ccc3c(c1O)C(=O)CC(C)C3O)OC2=O (stereo not drawn),-7,1
N#CC1=C(N)C(C#N)(C#N)C2(C(=O)N(Cc3ccccc3)c3ccccc32)C2CCCC=C12 (stereo not drawn),37,nt
CCn1c2c(c3cc(OCc4ccccc4)ccc31)CCCC2=O,-25,77*
CNC(=O)c1ccccc1S(=O)c1cccc2cccc(C(=O)O)c12 (stereo not drawn),-7,-11
COc1ccc(S(=O)(=O)Nc2ccc3c(c2)C(=O)N([C@H](C)CO)C[C@@H](C)[C@@H](CN(C)Cc2ccc(Cl)c(Cl)c2)O3)cc1,27,78*
CC1(C)CC(=O)C2=C(C1)Nc1ccccc1N(C(=O)C(F)(F)F)C2c1ccc(Cl)cc1Cl (stereo not drawn),25,-11
SMILES,MITF inhib,Shh pathway inh
CN(C)Cc1ccc(C(=O)Oc2ccc(C(C)(C)C)cc2)cc1,1,nt
CC(=O)NC(=O)NCc1ccccc1,4,nt
CCCCC/C=C/C=C/C(O)CCCCCCCC(=O)O (stereo not drawn),14,26
O=C1/C(=C\c2c[nH]c3ccccc23)C(c2ccccc2)Oc2ccccc21 (stereo not drawn),51,nt
CC1=C(C(=O)OCc2ccccc2)C(c2ccoc2)C(C#N)=C(N)S1 (stereo not drawn),-3,3
CC(C)c1ccc2oc(-c3ccc(Cl)c(NC(=O)COc4ccc([N+](=O)[O-])cc4)c3)nc2c1,19,nt
CCSc1nccc(-c2ccc3c(c2)CCC(C)(C)O3)n1,46,78*
C[C@@H]1CCCCO[C@@H](CN(C)S(=O)(=O)c2ccc(Cl)cc2)[C@@H](C)CN([C@H](C)CO)C(=O)c2cc(NS(=O)(=O)c3ccc(Cl)cc3)ccc2O1,53,71*
COc1cccc(-c2nnc(SCC(=O)Nc3cccc(Cl)c3)n2C)c1,7,nt
C=C1C(=O)O[C@@H]2C=C(C)[C@@H]3CC[C@@](C)(O)[C@@H]3C[C@H]12,-1,10
C[C@@H]1CN([C@H](C)CO)C(=O)c2cc(NC(=O)Nc3ccc4c(c3)OCO4)ccc2O[C@H]1CN(C)Cc1ccc(Oc2ccccc2)cc1,-2,nt
Cc1cc(C(=O)Nc2cccc3c2O[C@@H](CN(C)Cc2ccc(Oc4ccccc4)cc2)[C@@H](C)CN([C@@H](C)CO)C3=O)n(C)n1,-13,-9
CCCN(C#N)c1nc(NC(C)C)nc(NC(C)C)n1,23,8
C[C@H](CO)N1C[C@H](C)[C@H](CN(C)S(=O)(=O)c2cn(C)cn2)Oc2ccc(NC(=O)NC3CCCCC3)cc2CC1=O,-10,77*
COc1ccc(S(=O)(=O)Nc2ccc3c(c2)C(=O)N([C@H](C)CO)C[C@@H](C)[C@@H](CN(C)Cc2ccc(Oc4ccccc4)cc2)O3)cc1,40,68*
CC(C)(C)c1ccc(C(=O)Nc2ccc(NC(=O)c3ccccc3F)cc2)cc1,10,15
Cc1oc2c(c1C(=O)NCCCn1ccnc1)C(=O)c1ccccc1C2=O,66,110*
Cc1c(NC2CS(=O)(=O)CC2O)c(=O)n(-c2ccccc2)n1C (stereo not drawn),-5,-31
C[C@@H]1CN([C@H](C)CO)C(=O)c2cc(NC(=O)c3ccncc3)ccc2O[C@H]1CN(C)Cc1ccc(Cl)c(Cl)c1,-9,nt
C[C@@H]1O[C@@H](O[C@H]2[C@H](O[C@H]3CC[C@@]4(C)C(CC[C@]5(C)C4C=C[C@]46OC[C@@]7(CCC(C)(C)C[C@H]74)[C@@H](O)C[C@]65C)[C@]3(C)CO)O[C@H](CO)[C@@H](O)[C@@H]2O[C@@H]2O[C@H](CO)[C@@H](O[C@@H]3O[C@@H](C)[C@H](O)[C@@H](O)[C@H]3O)[C@H](O)[C@H]2O)[C@H](O)[C@H](O)[C@H]1O (stereo partly drawn),nt,104*
CCN(CC)c1ccc2cc(C(N)=O)c(=Nc3ccc(F)cc3)oc2c1,2,-27
Cc1cccc(C)c1OCC(=O)Nc1cccc(C(=O)O)c1,21,nt
O=C1CC(SCc2ccc(Cl)cc2)C(=O)N1c1ccc(Br)cc1 (stereo not drawn),4,94*
O=C(CN1CC(=O)Oc2ccccc21)Nc1ccc(O)cc1,-10,27
O=C1NN=C(c2ccccc2)/C1=C1\OC(c2ccccc2)=CS1,37,31
SMILES,MITF inhib,Shh pathway inh
C[C@]12CCC3c4ccc(OS(=O)(=O)O)cc4CCC3C1CC[C@H]2O (stereo partly drawn),6,6
Cc1ccc(S(=O)(=O)N(C)C[C@@H]2Oc3c(NS(=O)(=O)c4c(C)noc4C)cccc3C(=O)N([C@H](C)CO)C[C@@H]2C)cc1,-6,42
CCCCCCCCCC(O)CC(O)CC(O)CC1CC=CC(=O)O1 (stereo not drawn),-26,-23
COc1ccc(S(=O)(=O)Nc2cccc3c2O[C@@H](CN(C)CC2CCCCC2)[C@H](C)CN([C@@H](C)CO)C3=O)cc1,2,-67
Cn1c(N2C(=O)c3cccc4cccc(c34)C2=O)nc2ccccc21,-25,86*
COc1ccc(-c2cc(=O)c3cc(OCC(=O)Nc4ccc(C)cc4C)ccc3o2)cc1,-1,nt
COc1ccc(-c2cc(C(F)(F)F)n3nc(C(=O)N(C)Cc4cnn(C)c4C)cc3n2)cc1OC,-43,nt
C[C@@H]1O[C@@H](O[C@@H]2CC[C@@]3(C)C(CC[C@]4(C)C3CC=C3[C@@H]5CC(C)(C)CC[C@]5(C(=O)O[C@@H]5O[C@H](CO)[C@@H](O)[C@H](O)[C@H]5O)CC[C@]34C)[C@]2(C)CO)[C@H](O)[C@H](O[C@@H]2OC[C@@H](O)[C@H](O)[C@H]2O)[C@H]1O (stereo partly drawn),5,-25
Cc1nc(-c2cc(C#N)c(SCCNS(=O)(=O)c3ccc(C(C)(C)C)cc3)nc2C)cs1,7,90*
Cc1cc(OCC(=O)Nc2ccccc2C(=O)NC2CCCCC2)cc(C)c1Cl,-15,nt
